Experimental data: PubChem BioAssay
Several values for one entry are separate records, joined by “and”; a condition that tells them apart may be missing. Identical values can stand only once. Activity calls are given as the source filed them. How the calls were made is not given here.

assay: inhibitors of hydroxyurea-induced Chk1 phosphorylation, primary screen, imaging, HeLa, phospho-Chk1 antibody, percent positive cells (AID 1186); conditions: hydroxyurea-induced phospho-Chk1 immunofluorescence imaging, higher = more signal

**Q.** For `C=CCN(CCCC)C(=O)C1N(CCOCCO)C(=O)C2C(C(=O)O)C3C=CC21O3` (centres undefined), which z-score is on record?
**A.** -0.24 (inactive) and 0.924 (inactive)

**Q.** With `C=CCN(C(=O)C1N(C(C)(C)CO)C(=O)C2C(C(=O)O)C3C=CC21O3)C(C)(C)C` (centres undefined) as the compound, how does the z-score read?
**A.** -0.518 (inactive) and 1.17 (inactive)

**Q.** Which z-score does the source give for `C=CCN(C(=O)C1N(CCOCCO)C(=O)C2C(C(=O)O)C3C=CC21O3)c1ccc(OC)cc1` (centres undefined) here?
**A.** 0.0962 (inactive) and 0.399 (inactive)

**Q.** With `O=C1NC(=O)C2C1C=CC(C(O)c1ccc([N+](=O)[O-])cc1)N2Nc1ccc(Cl)cc1Cl` (centres undefined) as the compound, how does the z-score read?
**A.** -0.85 (inactive) and -0.665 (inactive)

**Q.** Which z-score does the source give for `CCOC(=O)C[C@H]1[C@H](OC(=O)c2ccccc2-c2ccccc2)[C@@H](NC(=O)c2ccccc2)c2cc(OCCCO)ccc2N1C(=O)c1ccc2ccccc2n1` here?
**A.** 0.105 (inactive) and -0.0471 (inactive)

**Q.** For `COC(=O)[C@@]1(Cc2ccc(F)cc2)[C@H]2c3cc(C(=O)N4CCCC4)n(Cc4c(CO)[nH]cc(C)c4=O)c3C[C@H]2CN1C(=O)c1ccccc1`, which z-score is on record?
**A.** 0.113 (inactive) and 0.998 (inactive)

**Q.** For `CC(CO)N1C(=O)[C@@H]2C3C(=O)OCCC=C[C@H]3OC23C=CCN(c2ccc4ccccc4c2)C(=O)[C@@H]13` (some centres undefined), which z-score is on record?
**A.** -0.437 (inactive) and 0.0615 (inactive)

**Q.** Which z-score does the source give for `C=CCN(C(=O)C1N(C(C)(C)CO)C(=O)C2C(C(=O)O)C3C=CC21O3)c1ccc(OC)cc1` (centres undefined) here?
**A.** 2.27 (inactive) and 0.407 (inactive)

**Q.** For `C=CCN(C(=O)C(c1cccs1)N(C(=O)/C=C\C(=O)O)c1ccc(CCO)cc1)C(C)(C)C` (centres undefined), which z-score is on record?
**A.** 0.632 (inactive) and 1.03 (inactive)

**Q.** Which z-score does the source give for `C=C[C@@H](OC)[C@H](O)c1ccc(OC)c(O)c1` here?
**A.** 0.719 (inactive) and -0.433 (inactive)

**Q.** For `C=CCN(CCCCC)C(=O)C(c1cccs1)N(C(=O)/C=C\C(=O)O)c1ccc(CCO)cc1` (centres undefined), which z-score is on record?
**A.** 0.51 (inactive) and 0.163 (inactive)

**Q.** With `C=CCN(C(=O)C(c1cccs1)N(C(=O)/C=C\C(=O)O)c1c(Cl)cccc1CO)c1ccc(OC)cc1` (centres undefined) as the compound, how does the z-score read?
**A.** -0.0464 (inactive) and 0.245 (inactive)

**Q.** Which z-score does the source give for `C=C[C@H](OC)[C@@H](O)c1ccc(OCCO)cc1` here?
**A.** 0.228 (inactive) and 0.524 (inactive)

**Q.** For `C=CCN(C(=O)C1N(c2c(Cl)cccc2CO)C(=O)C2C(C(=O)O)C3C=CC21O3)c1ccc(OC)cc1` (centres undefined), which z-score is on record?
**A.** -0.6 (inactive) and -1.27 (inactive)

**Q.** Which z-score does the source give for `C#CCN1C(/C=C/c2ccccc2)C(=O)OC[C@H]1c1ccccc1` (some centres undefined) here?
**A.** -0.322 (inactive) and 0.0385 (inactive)

**Q.** Which z-score does the source give for `C=C[C@H](C)[C@H](O)c1ccc(O)c2ccccc12` here?
**A.** -1.1 (inactive) and -1.31 (inactive)

**Q.** With `C=CCN(C(=O)C1N(CCOCCO)C(=O)C2C(C(=O)O)C3C=CC21O3)C(C)(C)C` (centres undefined) as the compound, how does the z-score read?
**A.** -0.262 (inactive) and -0.147 (inactive)

**Q.** With `C[N+](C)(C)CCCCCCNC(=O)[C@@H]1C[C@@H]2C(=O)N[C@@H](CCCC[N+](C)(C)C)C(=O)N2[C@@H]1c1ccc(O)cc1` as the compound, how does the z-score read?
**A.** 0.556 (inactive) and 0.31 (inactive)

**Q.** Which z-score does the source give for `C[N+](C)(C)CCCCCCNC(=O)[C@H]1C[C@H]2C(=O)N[C@@H](CCCC[N+](C)(C)C)C(=O)N2[C@H]1c1ccc(O)cc1` here?
**A.** -0.563 (inactive) and 0.0546 (inactive)

**Q.** With `C=CCN(CCCC)C(=O)C(c1cccs1)N(CCOCCO)C(=O)/C=C\C(=O)O` (centres undefined) as the compound, how does the z-score read?
**A.** -0.36 (inactive) and 0.442 (inactive)

**Q.** With `C=CCN(CCCC)C(=O)C1N(c2ccc(CCO)cc2)C(=O)C2C(C(=O)O)C3C=CC21O3` (centres undefined) as the compound, how does the z-score read?
**A.** 0.147 (inactive) and -0.608 (inactive)

**Q.** For `C[N+](C)(C)CCCCNC(=O)[C@@H]1C[C@@H]2C(=O)N[C@@H](CCCC[N+](C)(C)C)C(=O)N2[C@@H]1c1cccc(OCCO)c1`, which z-score is on record?
**A.** -0.123 (inactive) and -0.528 (inactive)

**Q.** With `C=CCN(Cc1ccccc1)C(=O)C1N(C(C)(C)CO)C(=O)C2C(C(=O)O)C3C=CC21O3` (centres undefined) as the compound, how does the z-score read?
**A.** -0.401 (inactive) and -0.113 (inactive)

**Q.** Which z-score does the source give for `C=CCN(Cc1ccccc1)C(=O)C1N(CCOCCO)C(=O)C2C(C(=O)O)C3C=CC21O3` (centres undefined) here?
**A.** -0.0844 (inactive) and 1.49 (inactive)

**Q.** With `C=CCN(C(=O)C(c1cccs1)N(C(=O)/C=C\C(=O)O)c1ccc(CCO)cc1)c1ccc(OC)cc1` (centres undefined) as the compound, how does the z-score read?
**A.** -0.157 (inactive) and 0.581 (inactive)

**Q.** With `CC(C)N1CC=CC23O[C@@H]4C=CCCOC(=O)C4[C@H]2C(=O)N(C(C)CO)[C@@H]3C1=O` (some centres undefined) as the compound, how does the z-score read?
**A.** -0.161 (inactive) and -0.496 (inactive)

**Q.** Which z-score does the source give for `C=CCN(CCCCC)C(=O)C1N(c2c(Cl)cccc2CO)C(=O)C2C(C(=O)O)C3C=CC21O3` (centres undefined) here?
**A.** -0.672 (inactive) and 0.433 (inactive)

**Q.** With `C=CCN(C(=O)C(c1cccs1)N(C(=O)/C=C\C(=O)O)c1c(Cl)cccc1CO)C(C)(C)C` (centres undefined) as the compound, how does the z-score read?
**A.** 0.221 (inactive) and 0.501 (inactive)

**Q.** For `C=C[C@H](OC)[C@@H](O)c1ccc(O)c(F)c1`, which z-score is on record?
**A.** -0.0834 (inactive) and -0.834 (inactive)

**Q.** With `C=CC[C@@H](O)c1ccc(O)c2ccccc12` as the compound, how does the z-score read?
**A.** 0.024 (inactive) and 0.26 (inactive)

**Q.** For `C=C[C@@H](C)[C@@H](O)c1ccc(OCCO)cc1`, which z-score is on record?
**A.** 1.19 (inactive) and -0.153 (inactive)

**Q.** With `C=CCN(CCCCC)C(=O)C1N(CCCCCCO)C(=O)C2C(C(=O)O)C3C=CC21O3` (centres undefined) as the compound, how does the z-score read?
**A.** 0.99 (inactive) and 1.26 (inactive)

**Q.** Which z-score does the source give for `C=CCN(CCCC)C(=O)C1N(C(C)(C)CO)C(=O)C2C(C(=O)O)C3C=CC21O3` (centres undefined) here?
**A.** -0.356 (inactive) and 0.83 (inactive)

**Q.** With `O=C1C[C@]2(c3ccc([N+](=O)[O-])cc3)C(=O)N(Cc3ccccc3)c3cc(CO)ccc3[C@H]2N1C1CCCCC1` as the compound, how does the z-score read?
**A.** 0.112 (inactive) and -0.427 (inactive)

**Q.** Which z-score does the source give for `C=C[C@H](C)[C@@H](O)c1ccc(OCCO)cc1` here?
**A.** 0.845 (inactive) and -1.4 (inactive)

**Q.** For `C=CCN(C(=O)C(c1cccs1)N(C(=O)/C=C\C(=O)O)C(C)(C)CO)C(C)(C)C` (centres undefined), which z-score is on record?
**A.** -0.225 (inactive) and -0.215 (inactive)

**Q.** Which z-score does the source give for `C=C[C@@H](C)[C@@H](O)c1ccc(O)c2ccccc12` here?
**A.** 0.789 (inactive) and 0.536 (inactive)

**Q.** With `C=CCN(Cc1ccccc1)C(=O)C1N(c2ccc(CCO)cc2)C(=O)C2C(C(=O)O)C3C=CC21O3` (centres undefined) as the compound, how does the z-score read?
**A.** 0.127 (inactive) and -0.193 (inactive)

**Q.** With `C=CCN1C(=O)[C@]2(O[C@H](CCn3cc(CCO)nn3)[C@@H]([Si](C)(C)c3ccc(OC)cc3)[C@@H]2C)c2cc(N3C(=O)c4cccc5cccc3c45)ccc21` as the compound, how does the z-score read?
**A.** -1.98 (inactive) and -1.13 (inactive)
